# Laboratory results as given in the supplement of paper PMC12282887.
# ± gives the standard deviation of the averaged measurements.
# Legend:
# Assay in all cases: promoter activity interaction Z-score (Lux/OD deviation from empty-vector control); higher = stronger promoter induction by the compound
# [1] = system: E. coli BW25113 acrABp lux reporter
# Procedure, shortened: (§1)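 OD600 and luminescence of E. coli BW25113 reporter cultures (40 µl LB Lennox, 384-well plates, 37°C) were measured every 30 min for 12 h. Integration ran over 0–8 h for wild type or 1–9 h for deletion strains, and wells with growth below 10% of the median were dropped. The score is the Z-transformed residual of growth-normalised luminescence fitted against a control.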
# [2] = system: E. coli BW25113 micFp lux reporter
# Procedure, shortened: as §1
# [3] = system: E. coli BW25113 ompFp lux reporter
# Procedure, shortened: as §1
# [4] = system: E. coli BW25113 robp lux reporter
# Procedure, shortened: as §1
# [5] = system: E. coli BW25113 soxSp lux reporter
# Procedure, shortened: as §1
# [6] = system: E. coli BW25113 tolCp lux reporter
# Procedure, shortened: as §1
# [7] = 0.034 µg/ml, genetic background: wild type
# [8] = 0.034 µg/ml, genetic background: ΔmarA
# [9] = 0.034 µg/ml, genetic background: Δrob
# [10] = 0.034 µg/ml, genetic background: ΔsoxS
# [11] = 0.067 µg/ml, genetic background: wild type
# [12] = 0.067 µg/ml, genetic background: ΔmarA
# [13] = 0.067 µg/ml, genetic background: Δrob
# [14] = 0.067 µg/ml, genetic background: ΔsoxS
# [15] = 0.13 µg/ml, genetic background: wild type
# [16] = 0.13 µg/ml, genetic background: ΔmarA
# [17] = 0.13 µg/ml, genetic background: Δrob
# [18] = 0.13 µg/ml, genetic background: ΔsoxS
# [19] = 0.27 µg/ml, genetic background: wild type
# [20] = 0.27 µg/ml, genetic background: ΔmarA
# [21] = 0.27 µg/ml, genetic background: Δrob
# [22] = 0.27 µg/ml, genetic background: ΔsoxS
structure (smiles),measurement,setting,value
CCN1CCN(C(=O)N[C@@H](C(=O)N[C@@H]2C(=O)N3[C@@H]2SC(C)(C)[C@@H]3C(=O)O)c2ccccc2)C(=O)C1=O [Piperacillin],promoter activity interaction Z-score,[1]; [7],-0.232 ± 0.0098
same,promoter activity interaction Z-score,[1]; [8],-0.0362 ± 0.011
same,promoter activity interaction Z-score,[1]; [9],0.0917 ± 0.12
same,promoter activity interaction Z-score,[1]; [10],-0.171 ± 0.35
same,promoter activity interaction Z-score,[1]; [11],-0.00951 ± 0.16
same,promoter activity interaction Z-score,[1]; [12],-0.975 ± 0.12
same,promoter activity interaction Z-score,[1]; [13],-0.296 ± 0.13
same,promoter activity interaction Z-score,[1]; [14],0.0579 ± 0.55
same,promoter activity interaction Z-score,[1]; [15],-0.124 ± 0.2
same,promoter activity interaction Z-score,[1]; [16],0.866 ± 1.5
same,promoter activity interaction Z-score,[1]; [17],0.0632 ± 0.21
same,promoter activity interaction Z-score,[1]; [18],-0.295 ± 0.39
same,promoter activity interaction Z-score,[1]; [19],-0.155 ± 0.22
same,promoter activity interaction Z-score,[1]; [20],1.08 ± 0.93
same,promoter activity interaction Z-score,[1]; [21],0.045 ± 0.16
same,promoter activity interaction Z-score,[1]; [22],-0.703 ± 0.75
same,promoter activity interaction Z-score,[2]; [7],0.00552 ± 0.088
same,promoter activity interaction Z-score,[2]; [8],-0.146 ± 0.15
same,promoter activity interaction Z-score,[2]; [9],-0.0761 ± 0.045
same,promoter activity interaction Z-score,[2]; [10],-0.264 ± 0.15
same,promoter activity interaction Z-score,[2]; [11],0.13 ± 0.05
same,promoter activity interaction Z-score,[2]; [12],0.0167 ± 0.14
same,promoter activity interaction Z-score,[2]; [13],-0.0679 ± 0.059
same,promoter activity interaction Z-score,[2]; [14],-0.148 ± 0.27
same,promoter activity interaction Z-score,[2]; [15],-0.112 ± 0.27
same,promoter activity interaction Z-score,[2]; [16],-0.0842 ± 0.077
same,promoter activity interaction Z-score,[2]; [17],-0.0193 ± 0.093
same,promoter activity interaction Z-score,[2]; [18],-0.266 ± 0.18
same,promoter activity interaction Z-score,[2]; [19],-0.272 ± 0.16
same,promoter activity interaction Z-score,[2]; [20],-0.139 ± 0.059
same,promoter activity interaction Z-score,[2]; [21],-0.0211 ± 0.15
same,promoter activity interaction Z-score,[2]; [22],-0.639 ± 0.054
same,promoter activity interaction Z-score,[3]; [7],-0.0853 ± 0.096
same,promoter activity interaction Z-score,[3]; [8],0.15 ± 0.27
same,promoter activity interaction Z-score,[3]; [9],-0.247 ± 0.24
same,promoter activity interaction Z-score,[3]; [10],-0.152 ± 0.042
same,promoter activity interaction Z-score,[3]; [11],0.324 ± 0.3
same,promoter activity interaction Z-score,[3]; [12],-0.184 ± 0.32
same,promoter activity interaction Z-score,[3]; [13],0.0351 ± 0.21
same,promoter activity interaction Z-score,[3]; [14],0.0638 ± 0.27
same,promoter activity interaction Z-score,[3]; [15],0.0298 ± 0.29
same,promoter activity interaction Z-score,[3]; [16],0.086 ± 0.054
same,promoter activity interaction Z-score,[3]; [17],-0.035 ± 0.23
same,promoter activity interaction Z-score,[3]; [18],-0.0829 ± 0.38
same,promoter activity interaction Z-score,[3]; [19],0.489 ± 0.45
same,promoter activity interaction Z-score,[3]; [20],0.879 ± 0.27
same,promoter activity interaction Z-score,[3]; [21],1.38 ± 0.61
same,promoter activity interaction Z-score,[3]; [22],0.0824 ± 1.4
same,promoter activity interaction Z-score,[4]; [7],0.0506 ± 0.23
same,promoter activity interaction Z-score,[4]; [8],-0.0397 ± 0.005
same,promoter activity interaction Z-score,[4]; [9],0.283 ± 0.84
same,promoter activity interaction Z-score,[4]; [10],-0.0239 ± 0.021
same,promoter activity interaction Z-score,[4]; [11],0.564 ± 0.3
same,promoter activity interaction Z-score,[4]; [12],0.263 ± 0.19
same,promoter activity interaction Z-score,[4]; [13],0.443 ± 0.078
same,promoter activity interaction Z-score,[4]; [14],0.154 ± 0.23
same,promoter activity interaction Z-score,[4]; [15],0.0585 ± 0.068
same,promoter activity interaction Z-score,[4]; [16],0.404 ± 0.017
same,promoter activity interaction Z-score,[4]; [17],0.606 ± 0.011
same,promoter activity interaction Z-score,[4]; [18],0.00285 ± 0.0042
same,promoter activity interaction Z-score,[4]; [19],0.179 ± 0.51
same,promoter activity interaction Z-score,[4]; [20],0.636 ± 0.1
same,promoter activity interaction Z-score,[4]; [21],0.356 ± 0.1
same,promoter activity interaction Z-score,[4]; [22],-0.904 ± 1.2
same,promoter activity interaction Z-score,[5]; [7],-0.0446 ± 0.039
same,promoter activity interaction Z-score,[5]; [8],-0.141 ± 0.061
same,promoter activity interaction Z-score,[5]; [9],0.0401 ± 0.031
same,promoter activity interaction Z-score,[5]; [10],-0.0874 ± 0.14
same,promoter activity interaction Z-score,[5]; [11],0.017 ± 0.053
same,promoter activity interaction Z-score,[5]; [12],-0.00164 ± 0.038
same,promoter activity interaction Z-score,[5]; [13],0.126 ± 0.088
same,promoter activity interaction Z-score,[5]; [14],0.0907 ± 0.13
same,promoter activity interaction Z-score,[5]; [15],-0.0137 ± 0.014
same,promoter activity interaction Z-score,[5]; [16],-0.056 ± 0.022
same,promoter activity interaction Z-score,[5]; [17],-0.105 ± 0.013
same,promoter activity interaction Z-score,[5]; [18],-0.0509 ± 0.17
same,promoter activity interaction Z-score,[5]; [19],-0.122 ± 0.084
same,promoter activity interaction Z-score,[5]; [20],-0.184 ± 0.011
same,promoter activity interaction Z-score,[5]; [21],-0.0489 ± 0.12
same,promoter activity interaction Z-score,[5]; [22],-0.233 ± 0.7
same,promoter activity interaction Z-score,[6]; [7],0.0285 ± 0.87
same,promoter activity interaction Z-score,[6]; [8],-0.171 ± 0.024
same,promoter activity interaction Z-score,[6]; [9],-0.382 ± 0.53
same,promoter activity interaction Z-score,[6]; [10],0.0095 ± 1.5
same,promoter activity interaction Z-score,[6]; [11],0.334 ± 0.13
same,promoter activity interaction Z-score,[6]; [12],0.917 ± 0.67
same,promoter activity interaction Z-score,[6]; [13],0.279 ± 0.2
same,promoter activity interaction Z-score,[6]; [14],-0.332 ± 0.83
same,promoter activity interaction Z-score,[6]; [15],-0.441 ± 0.82
same,promoter activity interaction Z-score,[6]; [16],-0.635 ± 0.38
same,promoter activity interaction Z-score,[6]; [17],0.0967 ± 0.77
same,promoter activity interaction Z-score,[6]; [18],-0.574 ± 0.84
same,promoter activity interaction Z-score,[6]; [19],-0.552 ± 0.3
same,promoter activity interaction Z-score,[6]; [20],0.498 ± 0.032
same,promoter activity interaction Z-score,[6]; [21],0.489 ± 0.43
same,promoter activity interaction Z-score,[6]; [22],-0.895 ± 0.62
